Among the data in PubChem BioAssay are z-score values, retold here.

Molecules are shown by their SMILES. The source made the active and inactive calls.

Assay [1] in a line: compound effects on lung adenocarcinoma cell viability – A549, calcein-AM fluorescence, 48 h, basal, profiling panel (AID 1162). As to conditions: higher = more signal.
A short description of assay [2]: compound effects on differentiated 3T3-L1 adipocyte viability – cell-based, 3T3-L1 adipocytes, calcein-AM fluorescence, 48 h, basal, profiling panel (AID 1163). To be noted: 3T3-L1 adipocytes viability, higher = more signal.
Assay [3] can be described thus: compound effects on hepatocellular carcinoma cell viability – HepG2, calcein-AM fluorescence, 48 h, basal, profiling panel (AID 1164). As to conditions: higher = more signal.
A short description of assay [4]: compound effects on multiple myeloma cell viability – MM1S, calcein-AM fluorescence, 48 h, basal, profiling panel (AID 1165).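 Further: viability of MM1S multiple myeloma cells under basal unstimulated conditions.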 To be noted: higher = more signal.
A short description of assay [5]: calcein-AM signal in unstimulated myeloma cells – cell-based, calcein-AM fluorescence, 48 h, PK04 Diversity Set, profiling panel (AID 1166).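 Further: cells grown under basal conditions without added stimulus.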 As to conditions: RPMI8226 myeloma viability, higher = more signal.
Assay [6] can be described thus: JC-1 mitochondrial signal, unstimulated HepG2 cells – cell-based, JC-1 fluorescence, 24 h, 100 nL compound, profiling panel (AID 1167). As to conditions: HepG2 mitochondrial potential, higher = more signal.
A short description of assay [7]: JC-1 mitochondrial signal, unstimulated adipocytes – cell-based, JC-1 fluorescence, 3T3-L1 adipocytes, 24 h, 100 nL compound, profiling panel (AID 1168). To be noted: JC-1 mitochondrial fluorescence, higher = more signal, called active from +8 up or from −8 down.
Assay [8] in a line: JC-1 mitochondrial signal, unstimulated myeloma cells – cell-based, JC-1 fluorescence, RPMI8226, 24 h, 100 nL compound, profiling panel (AID 1169). To be noted: JC-1 mitochondrial potential fluorescence, higher = more signal.
A short description of assay [9]: JC-1 mitochondrial signal, unstimulated MM1S myeloma – cell-based, JC-1 fluorescence, 24 h, 100 nL compound, profiling panel (AID 1170). To be noted: MM1S mitochondrial potential, higher = more signal.
The nature of assay [10]: resazurin metabolic signal in A549 cells – cell-based, resazurin fluorescence, 24 h, PK04 Diversity Set, profiling panel (AID 1171). To be noted: A549 viability, higher = more signal, called active from +8 up or from −8 down.
Further: test concentration not given here.

Take `COC(=O)CC1OC1[C@H](C)[C@@H](OC)C(C)C` (stereo not given in full): the z-score in assay [1] was 0.285; in assay [2] it was 0.0498; in assay [3], 1.66; in [4] it was -3.45; in assay [5], 0.045; in assay [6], 1.74. In addition, the z-score was 0.269 (inactive) in [7], 0.666 in assay [8], -0.796 in assay [9] and -0.292 (inactive) in assay [10].
Take `COC(=O)[C@H](C)NC(=O)CCC1CC(OC(=O)NCc2cccc3ccccc23)CC2(CCCC(COC(=O)NCCc3ccc(Cl)cc3)O2)O1` (stereo not given in full): the z-score in assay [1] is 0.346; in assay [2] it was 0.118; in [3], 0.0326; in assay [4], -0.333; in assay [5] it was -0.94; in assay [6], 0.159. In addition, the z-score is -0.294 (inactive) in assay [7], -0.318 in assay [8], -0.197 in assay [9] and 0.871 (inactive) in assay [10].
With `CC(C)[C@@H](OCc1ccccc1)[C@H](C)C=NO[C@H](C)c1cn([C@H](CO)Cc2ccccc2)nn1`, the z-score in assay [1] was -0.22; in assay [2], 0.315; in assay [3], 0.235; in assay [4], -0.192; in assay [5], 0.153; in [6] it was -1.15. In addition, the z-score in assay [7] is 0.629 (inactive); in assay [8], 0.339; in assay [9] it was 0.115; in assay [10], -1.02 (inactive).
On to `COC(=O)[C@@H]1CC[C@H](C)[C@@H](c2ccc(C)cc2)N1C(=O)c1ccc(C=NOC(C)CN2CCCCc3nc(C)c(C)cc32)cc1` (stereo not given in full), for which the z-score is -1.19 in assay [1]; -0.0501 in assay [2]; -2.59 in assay [3]; -2.73 in assay [4]; -4 in assay [5]; -0.414 in assay [6]. The z-score in assay [7] was -1.72 (inactive); in assay [8], -1.16; in assay [9] it was -1.54; in assay [10], 2.21 (inactive).
For the molecule `C=CCNC(=O)[C@H]1[C@@H]2C(=O)O[C@@H](c3ccccc3)[C@@H](c3ccccc3)N2[C@@H](c2ccc(O)cc2)[C@]12C(=O)N(C(=O)OCCOC)c1ccc(C#CC3=CCCCC3)cc12`, the z-score in [1] is -1.1; in assay [2], 0.537; in [3], -0.444; in assay [4], -2.53; in assay [5], -3.23; in assay [6], -1.47. In addition, the z-score was -0.777 (inactive) in assay [7], -0.611 in [8], -0.324 in [9] and 0.512 (inactive) in assay [10].
For `O=C1C[C@@H](O)[C@@H](O)[C@@H]2[C@@H]3C(=O)N(c4ccc(F)cc4F)C(=O)[C@@H]3CC[C@@H]12`, the z-score in assay [1] was -0.294; in assay [2] it was -0.0367; in assay [3], 0.644; in assay [4] it was -0.701; in assay [5], -0.709; in [6], -0.56. The z-score is -0.597 (inactive) in assay [7], -0.28 in assay [8], 0.959 in assay [9] and 0.824 (inactive) in [10].
As for `O=C1C[C@@H](O)[C@@H](O)[C@@H]2[C@@H]3C(=O)N(C4CCCCC4)C(=O)[C@@H]3CC[C@H]12`, the z-score in assay [1] is 0.18; in [2], 0.0589; in assay [3] it was 0.0702; in assay [4], -0.148; in assay [5], -0.189; in assay [6] it was -0.401. In addition, the z-score is -0.364 (inactive) in [7], 0.0892 in [8], -0.354 in assay [9] and 0.386 (inactive) in [10].
For `COc1ccc(O[C@@H]2[C@H](O)CO[C@H]2C=CC#Cc2ccccc2)cc1`, the z-score in assay [1] was -0.128; in assay [2], 0.392; in assay [3], 0.0395; in assay [4], -2.54; in assay [5], -0.0849; in assay [6] it was -0.445. Also, the z-score in assay [7] is -0.403 (inactive); in [8], 0.617; in assay [9], 0.113; in assay [10] it was 0.357 (inactive).
On to `O=C1[C@H]2[C@H]3[C@H](O)[C@H](O)CC(=NO[C@@H]4O[C@H](CO)[C@@H](O)[C@H](O)[C@H]4O)[C@H]3CC[C@H]2C(=O)N1C1CCCCC1`, for which the z-score was -0.649 in [1]; 0.034 in assay [2]; -0.627 in [3]; 0.206 in assay [4]; 0.115 in assay [5]; -0.871 in assay [6]. For the same molecule, the z-score was -1.53 (inactive) in [7], 0.368 in assay [8], -0.11 in assay [9] and 0.302 (inactive) in assay [10].
With `COc1ccccc1CN1C(=O)c2ccccc2[C@@]2(Cc3ccccc3N(C(C)C)C2=O)[C@@H]1c1ccc(CO)cc1`, the z-score in assay [1] is 0.212; in assay [2], 0.423; in assay [3], 1.29; in assay [4], -0.19; in assay [5], 0.931; in assay [6], 0.881. The z-score was 0.576 (inactive) in [7], 0.563 in assay [8], 0.374 in assay [9] and -1.64 (inactive) in [10].
Regarding `CCOC(=O)NN=C1C[C@@H](O)[C@@H](O)[C@@H]2[C@@H]3C(=O)N(C4CCCCC4)C(=O)[C@@H]3CC[C@@H]12`, the z-score was -0.117 in [1]; -0.091 in assay [2]; -0.281 in assay [3]; 0.0416 in assay [4]; -0.771 in [5]; -0.426 in [6]. For the same molecule, the z-score in [7] was -0.61 (inactive); in assay [8] it was -0.0516; in assay [9] it was 0.134; in assay [10], -0.361 (inactive).
Take `CO[C@@H]1COC(=O)CC=C[C@@H](C)[C@H](OC)COC(=O)[C@H](COCc2ccccc2)NC(=O)CC=C[C@H]1C`: the z-score in assay [1] was -0.0667; in assay [2], 0.461; in [3] it was 0.422; in assay [4], -0.0878; in [5] it was 0.651; in assay [6], 0.0535. The z-score is -0.303 (inactive) in assay [7], 0.577 in assay [8], 0.179 in assay [9] and -0.27 (inactive) in assay [10].
Consider `O=C1O[C@@H](c2ccccc2)[C@@H](c2ccccc2)N2[C@@H](c3ccc(OCCO)cc3)[C@]3(C(=O)Nc4ccccc43)[C@@H](C(=O)N3CCN(c4ncccn4)CC3)[C@H]12`, for which the z-score in assay [1] is -0.47; in [2], -0.888; in assay [3], 0.834; in [4], -0.138; in assay [5], 0.229; in assay [6], -0.679. Also, the z-score in assay [7] is 0.339 (inactive); in [8], -0.842; in assay [9] it was -0.779; in assay [10], 0.42 (inactive).
Turning to `COc1ccc(O[C@H]2C=C[C@@H](c3ccccc3)O[C@@H]2CON=C[C@@H](C)[C@H](OCc2ccccc2)C(C)C)cc1`, the z-score is 0.688 in assay [1]; -0.106 in assay [2]; 1.7 in [3]; 0.553 in [4]; -0.903 in [5]; 0.46 in assay [6]. Moreover, the z-score in assay [7] was 0.732 (inactive); in assay [8], -0.0803; in assay [9], -0.486; in [10] it was -0.463 (inactive).
As to `CCOC(=O)[C@H](Cc1ccccc1)NC(=O)CCC1CC(OC(=O)NCc2ccc3c(c2)OCO3)CC2(CCCC(COC(=O)NCc3cccc(C(F)(F)F)c3)O2)O1` (stereo not given in full), the z-score was 0.46 in [1]; 1.24 in assay [2]; -0.526 in assay [3]; 0.706 in assay [4]; -2.18 in [5]; 2.06 in [6]. The z-score is -0.56 (inactive) in assay [7], 0.918 in assay [8], -0.622 in assay [9] and -0.0224 (inactive) in [10].
